Our source for the Potency and activation values is PubChem BioAssay (Tox21).

Results filed as inconclusive are left out. Where a call stands in place of a potency, no number is given. The source made the active and inactive calls. Calls follow the shape of the full dose curve.

The assay is described as follows: p53 small molecule agonists, cell-based qHTS assay with rat liver microsomes (AID 1963578). Particulars: HCT-116 p53RE-bla, beta-lactamase ratio, 16 h; series mostly up to 66 µM. The text has this:
U.S. Tox21 Program National Center for Advancing Translational Sciences [NCATS] Division of Preclinical Innovation [DPI] U.S. Environmental Protection Agency [EPA] National Institutes of Environmental Health Sciences [NIEHS] National Toxicology Program [NTP] U.S. Food and Drug Administration [FDA] Tox21 Assay Overview: p53, a tumor suppressor protein, is activated following cellular insult, including DNA damage and other cellular stresses. The activation of p53 regulates cell fate by inducing DNA repair, cell cycle arrest, apoptosis, or cellular senescence. The activation of p53, therefore, is a good indicator of DNA damage and other cellular stresses. […] The activation of the reporter gene under culture conditions can be detected by fluorescence intensity. This cell line was used to screen the Tox21 10K compound library in the condition of presence of rat liver microsomes and to identify agonists that activate the p53 signaling pathway after in vitro metabolic activation (Ooka et al., Archive of Toxicology 96:1975-1987, 2022).
Tox21 Assay Protocol Summary: The p53RE-bla cells were dispensed at 4,000cells/3ul/well in 1536-well black-clear bottom plates. After the assay plates were incubated at 37 C, 5% CO2 incubator for 5 hours, 23 nL of compounds dissolved in DMSO, positive controls or DMSO only was transferred to the assay plate. Following compound addition, 3 uL of rat liver microsomes (Molecular Toxicology, Boone, NC) at final concentration of 0.5 mg/mL and 1uL of Beta-Nicotinamide adenine dinucleotide 2-phosphate (NADPH) at final concentration of 0.5 mg/mL were transferred to the assay plate. The plates were incubated at 37 C for 16 hours. 1 uL of LiveBLAzer detection mixture was added to each well and the plates were incubated at room temperature in the dark for 2 h.
(In general: Quantitative high-throughput screening tests each substance at several concentrations.)
Take `CCCCCCCCSCCO`: the Potency result was “inactive”.
With `CCCCCCCCCCCCCCCCI`, the activation was -1.95% [at 13.6 µM] (inactive).
Consider `c1ccc(SCCSc2ccccc2)cc1`, for which the Potency result was “inactive”.
Still for that read-out and setting: for `O=c1n(CCO)c(=O)n(CCO)c(=O)n1CCO` the value was “inactive”; for `CC(C)CCOCCC(C)C`, “inactive”.
Same read-out and setting: for `C=C[Si](OC(=C)C)(OC(=C)C)OC(=C)C` the value was “inactive”; for `CCCCCCCCCCCC(=O)OCC(C)OC(=O)CCCCC(=O)O` (stereo not given), “inactive”.
Same read-out and setting: then `Cc1cccc(Cl)c1`, with “inactive”; and `N#CC1(O)CCCCC1`, with “inactive”; and `CC(C)c1cccc(O)c1`, with “inactive”.
`c1ccc(CNc2ncnc3c2ncn3C2CCCCO2)cc1` (stereo not given): the Potency entry is “inactive”.
`CN(CCOc1ccc(CC2SC(=O)NC2=O)cc1)c1ccccn1` (stereo not given): the Potency result was “inactive”.
On the same count and under the same terms, for `CCCCCCCCN(C)C` the value was “inactive”.
The same measure, in the same setting: for `O=[N+]([O-])c1ccccc1Nc1ccccc1` the value was “inactive”; for `CC#N`, “inactive”.
As to `C[Si](C)=O`, the activation is 0.12% [at 5.99 µM] (inactive).
As for `O=C(O)[C@@H](O)[C@H](O)[C@H](O)[C@@H](O)C(=O)O`, the Potency result was “inactive”.
`CCCCCCCCc1ccc(Nc2ccc(CCCCCCCC)cc2)cc1`: the Potency result was “inactive”.
The same measure, in the same setting: then `O=c1cc(CO)occ1O`, with “inactive”.
On the same count and under the same terms, then `C=C(C)C(=O)OCCCCCCOC(=O)C(=C)C`, with “inactive”.
For `Oc1ccc(/C=C/c2cc(O)cc(O)c2)cc1`, the Potency result is “inactive”.
For `CC(C)CC(C)(N)C#N` (stereo not given), the Potency entry is “inactive”.
The same measure, in the same setting: for `CCSC(=O)N(CC)CC` the value was “inactive”; for `CCN(CC)c1ccc(C=O)c(O)c1`, “inactive”; for `O=C(O)c1cc(=O)c2c(OCC(O)COc3cccc4oc(C(=O)O)cc(=O)c34)cccc2o1`, “inactive”.
As for `CCCC(=O)C(C)=O`, the Potency entry is “inactive”.
On the same count and under the same terms, then `C/C=C/CO`, with “inactive”; and `O=C1OC(=O)c2c(Cl)c(Cl)c(Cl)c(Cl)c21`, with “inactive”; and `O=C[C@H](O)[C@H](O)[C@H](O)CO`, with “inactive”.
Same read-out and setting: for `COc1ccc(C)cc1` the value was “inactive”.
As to `CCCCCCCCCCCCCCCC(=O)NCCO`, the Potency entry was “inactive”.
Consider `COCCCC/C(=N\OCCN)c1ccc(C(F)(F)F)cc1`, for which the Potency result is “inactive”.
Still for that read-out and setting: then `COC(=O)N[C@H](C(=O)N[C@@H](Cc1ccccc1)[C@@H](O)CN(Cc1ccc(-c2ccccn2)cc1)NC(=O)[C@@H](NC(=O)OC)C(C)(C)C)C(C)(C)C`, with “inactive”; and `CCCCNc1ccccc1`, with “inactive”.
Same read-out and setting: for `CC(=O)N1CCN(c2ccc(O)cc2)CC1` the value was “inactive”; for `O=C(CCNNC(=O)c1ccncc1)NCc1ccccc1`, “inactive”.
As for `COc1cccc(OC)c1C(=O)O`, the Potency result is “inactive”.
Same read-out and setting: then `O=[N+]([O-])c1ccccc1CCO`, with “inactive”; and `CO[C@@H]1[C@@H](O[C@@H]2O[C@H](C)[C@@H](O[C@H]3C[C@@](C)(O)[C@@H](O)[C@H](C)O3)[C@H](N(C)C)[C@H]2O)[C@@H](CC=O)C[C@@H](C)[C@@H](O[C@@H]2CC[C@H](N(C)C)[C@@H](C)O2)/C=C/C=C/C[C@@H](C)OC(=O)C[C@H]1OC(C)=O`, with “inactive”; and `NCCCN1CCN(CCCN)CC1`, with “inactive”.
